In the OligoGym collection:

Molecular target: ELF2
Assay: pooled miR-30 sensor sort-seq; sequence = guide strand
Details: shRNA
Further: reference of the scale not given here.

Sequence	sensor-assay potency score (higher = more potent)
TTTCACATCATGTTCTTGCTTT	0.568
TATGTTTTTCGGCATATCCTTG	-0.943
TATCCTTGAACTGATATACAAG	-1.19
TGATATTCACAACTCTAGCTAC	-0.607
TTTGTCATCATCTATGACCACT	-0.807
ATCATCATAAACCAGAACCTGG	-0.854
TTGATAGTCTCATTACAGGTGT	-0.336
TTGATTTTCTACTCCATTGCTG	0.197
TTTTATCTTGAAGTAGATCTAA	-0.166
TTGTTCTTCTGCCACATCTTGC	-0.939

Molecular target: EMD
Assay: as above
Details: shRNA

Sequence	sensor-assay potency score (higher = more potent)
AAGAAGACAAAAGATCGTCATC	-1.25
TCTGGTAGAGTAAAGCGTCCTC	0.201
AAGATCGTCATCATGCACCTGG	0.638
TAGTCGTCATTGTAGCCCTTGC	-0.858
TGGTGAAGTAGCTCTCTTCATA	-1.46
TAGTGCGTGATGCTCTGGTAGG	-0.899
TACGAGTTGATCCTACTACAGG	-1.33
TAAAGCGTCCTCTTTCTTGGGA	0.267
TAGTAGTCGTCATTGTAGCCCT	-0.272
AAAGCCTACGAGTTGATCCTAC	-0.00514
TAATAGGACAGGTCCAGGGAGC	-1.25
ATCTTCTTCTCGTAAAGCCTAC	-1.02
TAGCTCTCTTCATAGTAGTCGT	-0.538
TAGGATAATAGGACAGGTCCAG	-0.423
TCGTACTCGAAGATCTTCTTCT	0.284
TACTCGAAGATCTTCTTCTCGT	-0.0297
TCGAAGATCTTCTTCTCGTAAA	-1.01
ATCGTCATCATGCACCTGGTGA	-0.488
TGCTCTGGTAGAGTAAAGCGTC	-0.878
TTCCCTATCCTTGCACTCCTCT	-0.239
TATCCTTGCACTCCTCTTCAGA	-0.66
AATGAAGTCACTGACTGGCGGA	-0.824
TACATATCTGCATCCCCTCTAG	-0.434
TTCTTCTCGTAAAGCCTACGAG	-0.852

Molecular target: EMILIN2
Assay: as above
Details: shRNA

Sequence	sensor-assay potency score (higher = more potent)
TAGGTCTGAAGTTCACTCGATA	-0.326
ATAGTCATCACACTGCTGCTGG	0.195
TAGAGTTTTTACAACTATCTAT	-0.151
TTTAATTCCATCATGACCCGTT	0.891
AACAACTTGAACTTTGTCCTTC	0.591
TTTATTGACACTCCCTGTCTTT	-0.458
